# Sa RN4220 lethal – kills Staphylococcus aureus RN4220; S. aureus RN4220 growth, OD600, 16 h; inhibition, % (no concentration beside the values); actives 0.33% (n = 330,000); in the data active means inhibition above about 85%;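 further: plate controls were untreated cells for no effect and reference antibiotic for full effect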
# ugtP null kill – growth inhibition of S. aureus ugtP deletion strain | S. aureus RN4220 ugtP deletion, OD600 growth, 16 h | growth inhibition, % (no concentration beside the values) | actives 0.54% (n = 330,000) | AID 1259309; in the data active means growth inhibition above about 68%;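 further: plate controls were untreated wells for no effect and antibiotic for full effect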
# SSB-PriA inh – blocks PriA binding to SSB C-terminal tail; AlphaScreen SSBct-PriA binding, biotinylated peptide; inhibition, % at 33 µM; actives 0.6% (n = 430,000); AID 1272365; in the data active means inhibition mostly above about 37%, no sharp cut-off; inactive means mostly below about 20%;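 further: plate controls were negative control peptide for no effect and reference peptide for full effect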
# An asterisk follows results filed as active; . = no result shown; ! = not confirmed by another sample. This is a sample that favours compounds with a hit; in the whole collection about 1% have one here.
SMILES,Sa RN4220 lethal,ugtP null kill,SSB-PriA inh
CC(C)(C)c1ccc(OCc2nc3ccccc3n2CCCOc2ccc(Cl)cc2)cc1,.,.,-25.0
Cn1c(=O)[nH]cc(C(=O)N2CCC(Cc3ccccc3)CC2)c1=O,.,.,-1.0
Cc1cc(=O)n2c(-c3cccc(NC(=O)c4ccc(F)cc4)c3)csc2n1,.,.,-17.0
CC(Oc1ccc2c(c1)OCO2)C(=O)Nc1cccc(-c2nc3cccnc3s2)c1 (stereo not drawn),.,.,3.0
O=C(CSC1=NNC(c2ccccn2)S1)Nc1cccc(Cl)c1 (stereo not drawn),2.1,15.9,42.1*
COc1ccc(-c2c(C#N)c(SCC(=O)N3CCCCCC3)nc3c2C(=O)CC(C)(C)C3)cc1,.,.,-7.0
O=S(=O)(c1ccc(Cl)cc1)N1CCN=C1SCc1cccc(Cl)c1,4.6,0.6,100.7*
CNC(=S)NCc1ccc2[nH]c(C)cc2c1,3.8,4.3,33.4
CC(C)(C)C(=O)N1CC(S(=O)(=O)C2CCCCC2)C1,.,.,-5.0
O=C(CC1CCCCC1)NCCOc1ccc(-c2ccco2)nn1,.,.,-6.0
Cc1noc(C)c1CCC(=O)N1CC(c2nc(-c3ccco3)no2)C1,.,.,-15.0
COc1ccc(C(=O)NCC2CCN(C(=O)Nc3ccccc3OC)CC2)cc1F,.,.,4.0
NC(=O)[C@@H]1CCCCN1,.,.,-20.0
CC(C)(C)c1ccc(OCC(=O)Nc2ccc(F)cc2)cc1,.,.,-1.0
COc1ccc2ccccc2c1-c1sc(Nc2ccccc2)n[n+]1-c1ccc(F)cc1,.,.,38.9*
CC(=NNc1cc(-c2ccccc2)nc(-c2ccccc2)n1)c1ccc(O)c(C)c1,98.5*,99.5*,14.6
Cc1ccc(S(=O)(=O)Nc2ccc3nc(-c4cccn4C)[nH]c3c2)cc1,2.7,-3.7,87.5*
O=C(CN1CCCc2ccccc21)NN=Cc1ccc(O)cc1O,5.2,3.1,29.6
CCc1cc(-c2n[nH]c(C)c2Oc2ccc(C(C)C)cc2)c(O)cc1O,86.4*,98.9*,29.4
CCCOc1ccc(C(=O)NC(=S)N2CCN(c3cc4c(cc3F)c(=O)c(C(=O)O)cn4CC)CC2)cc1,44.2,95.8*,-5.2
CC1CCN(c2ccc(C=NNc3nncn3N)cc2[N+](=O)[O-])CC1,-1.7,-8.3,21.4
Cc1cc(-n2c(C)nc3ncccc3c2=O)ccc1NC(=O)c1ccc(F)cc1F,.,.,3.0
O=C(c1ccccc1)N1CCCc2cc(NS(=O)(=O)CCOc3ccccc3)ccc21,.,.,35.0*
O=C(Nc1nc2c(F)cccc2s1)c1ccc([N+](=O)[O-])o1,-0.9,73.9,-10.1
Oc1ccc(CSc2ncccn2)c2cccnc12,.,.,76.0*
SMILES,Sa RN4220 lethal,ugtP null kill,SSB-PriA inh
CCn1nccc1C(=O)Nc1ccc(N=Nc2ccccc2)cc1,.,.,46.0*
COc1cc(NN=C(C)c2ccc(O)c(C)c2)nc(-c2ccccc2)n1,15.2,82.8,-20.3
Cc1nc2cc(C(F)(F)F)ccc2n1CCNc1nc(-c2ccc(F)cc2)cs1,-8.4,-0.4,-8.0
CCn1c(=O)c(C(=O)Nc2ccccc2S(N)(=O)=O)c(O)c2ccccc21,5.4,-16.9,-3.1
CCN(Cc1ccccc1)S(=O)(=O)c1ccc(C(=O)N(CCCN(C)C)c2nc3c(C)c(C)ccc3s2)cc1,1.5,-21.9,39.0*!
COc1cccc(N(CC(=O)NC2CC3CCC2C3)S(=O)(=O)c2ccccc2)c1 (stereo not drawn),4.9,9.0,-24.6
COC1=C(Nc2ccccc2)C(=O)c2ccccc2C1=O,74.4,60.4,116.9
Cc1cc2cc(CNC(=S)NC3CCCCC3)ccc2[nH]1,3.3,0.0,11.6
CCCCCc1ccc(OCCCC[n+]2ccc(C)cc2)c(CCCCC)c1,98.9*,100.0*,15.8
Cc1csc(NC(=O)CC2CCCCN2S(=O)(=O)c2ccccc2)n1 (stereo not drawn),.,.,20.0
c1cnc2c(c1)ccc1c2ccc2cccnc21,.,.,21.4
COc1ccc(CCNC(=O)Cn2ccn(S(=O)(=O)c3ccc(C)cc3)c2=O)cc1OC,.,.,11.0
CCOC(=O)c1nn(-c2ccccc2C)c(=O)cc1N1CCN(c2cccc(Cl)c2)CC1,.,.,-8.0
O=C(Nc1nc(-c2csc(NC(=O)c3ccc(Cl)s3)n2)cs1)c1ccc(Cl)s1,.,.,-17.0
CCc1ccc(C(=O)NC(=S)Nc2ccc(N3CCOCC3)cc2)cc1,-3.4,89.5*,16.2
Cc1noc(CNC(=O)c2cc(OCc3ccccc3)no2)n1,.,.,-43.0
Cc1nnc(NC(=O)CSc2ccc(-c3cccnc3)nn2)s1,2.5,13.2,-18.0
O=C(Nc1ccccc1Cc1nc(-c2ccco2)no1)c1cnccn1,.,.,-23.0
O=S(=O)(NCCNc1cc(-n2cccn2)ncn1)c1cccs1,.,.,4.0
Cc1cc(C(=O)CCl)c(C)n1CCc1ccc(Cl)cc1,93.4*,97.0*,40.8*
Nc1cc(-c2ccccn2)[nH]n1,.,.,17.0
O=c1ccnc(SCc2ccc(O)c3ncccc23)[nH]1,.,.,106.0*
Cc1ccc(S(=O)(=O)Nc2ccc3c(c2)CN(C(=O)c2ccco2)CC3)c(C)c1,.,.,11.0
O=[N+]([O-])c1ccc(O)c(/C=N\Nc2ccccc2)c1,.,.,17.0
Clc1ccc(OCCn2cnc(Cl)c2Cl)cc1,4.4,-9.1,43.0*
SMILES,Sa RN4220 lethal,ugtP null kill,SSB-PriA inh
Cc1ccc(CC(=O)Nc2ccccc2C#N)c(C)c1,.,.,-6.0
CCOC(=O)COc1ccc(/C=C/[N+](=O)[O-])c(OCC(=O)OCC)c1,6.6,-10.7,-2.6
COc1ccc(NC(=O)CSc2ccc(-c3ccccn3)nn2)cc1OC,-2.5,1.7,71.9*
Cc1ccc(S(=O)(=O)CC(=O)Nc2ccc([N+](=O)[O-])cc2)cc1,.,.,4.0
O=C(CSc1nccnc1N1CCSCC1)Nc1cc(C(F)(F)F)ccc1Cl,.,.,-9.0
CC(C)N1CCC(CNC(=O)C(=O)Nc2ccc3c(c2)OCO3)CC1,.,.,-5.0
CN(C)c1ccc(CCCNC(=O)C(=O)Nc2ccon2)cc1,.,.,-10.0
CN(C)CCCN(C(=O)c1ccc(S(=O)(=O)N(C)C)cc1)c1nc2cc3c(cc2s1)OCO3,0.4,8.7,-0.1
CCN1CCCc2cc(CCNC(=O)C(=O)NCCOC)ccc21,.,.,68.0*
CN(C)c1nc(-c2ccccn2)nnc1-c1ccccc1,13.1,2.9,97.7*
COc1ccc(Cl)cc1NC(=O)CSc1nccn1Cc1ccc2c(c1)OCO2,.,.,45.0*
CCCN1CCCc2cc(CCNS(=O)(=O)Cc3cccc(Cl)c3)ccc21,.,.,55.0*
CCn1cc(C(=O)O)c(=O)c2cc(F)c(N3CCN(C(=S)NC(=O)c4ccc(F)cc4)CC3)cc21,86.1,84.3,-2.8
Cc1cc(C(=O)Nc2nc(-c3cc4ccccc4o3)cs2)n(C)n1,.,.,-3.0
CCC(C)n1c(NC(=O)c2ccccc2)c(C#N)c2nc3ccccc3nc21 (stereo not drawn),7.5,-4.8,57.5*
O=C(CSCCO)Nc1cccc(C(F)(F)F)c1,2.7,-4.9,-8.8
O=C(NC[C@H]1CCCN1c1nc2ccccc2o1)c1ccc(-n2cccc2)cc1,.,.,29.0*
Cc1cccc(C)c1NC(=O)CC1CCCCN1S(=O)(=O)c1ccc(Cl)cc1 (stereo not drawn),.,.,-10.0
COc1ccccc1OCC(=O)N1CCC(c2cccs2)CC1,.,.,-2.0
